From PubChem
TDP1 cell CPT: DT40-hTDP1 cell growth loss with CPT; chicken DT40 Tdp1-/-;hTDP1 cells + 20 nM CPT, ATP luminescence, 48 h; Potency, µM (highest dose often 46.2 µM), inactives show at the top dose activity change, negative = growth inhibition, usual class: inhibitors; 420,000 compounds, 12% hits; AID 686979; further: potency means the concentration at half of the fitted maximal effect; nearly all actives have a fitted effect of over 55% in size
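Chicken DT40 Tdp1-/- cells complemented with human TDP1, 400 cells/well, exposed to compounds plus 20 nM camptothecin for at least 48 h at 37 C; viability read as ATP content by CellTiter-Glo luminescence.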
HT1080 IDH1KD tx: HT-1080 IDH1 knockdown cell toxicity (counter line). 360,000 compounds, 2% hits. HT-1080 IDH1 knockdown viability, ATP luminescence, 48 h. Potency, µM (highest dose often 46.1 µM), for the others: at the highest dose activity, negative = toxicity, usual class: cytotoxic;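 further: potency means the concentration at half of the fitted maximal effect; 0% = DMSO wells and -100% = cell-free medium wells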
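Assay cells: HT-1080 with IDH1 knockdown, 750 per well, RPMI/5% FBS. Exposure: 48 h at 37 °C following 2 h pre-incubation. Read: CellTiter-Glo luminescence; fitted concentration-response, curve class assigned.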
TDP1 cell noCPT: qHTS for Inhibitors of human tyrosyl-DNA phosphodiesterase 1 (TDP1): qHTS in cells in absence of CPT; DT40 Tdp1-/- hTDP1 cells, no CPT, ATP luminescence, 48 h; Potency, µM (titrated, usually from 46.2 µM), without a hit: top-dose activity change, negative = growth inhibition, actives largely listed as inhibitors; 420,000 compounds, 15% hits; further: potency means the concentration at half of the fitted maximal effect; nearly all actives have a fitted effect of over 55% in size
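Luminescent ATP content (CellTiter-Glo) served as the growth readout. Knockout chicken DT40 cells expressing human TDP1 were exposed to compounds without camptothecin for a minimum 48 hr at 37 °C.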
IL1B secr inh: blocks inflammasome-driven IL-1 beta release; THP-1 LPS/ATP IL-1B secretion, AlphaLISA, 16 h; stronger effect = lower value; activity change, % at 57.5 µM; 360,000 compounds, 4.7% hits; in the data active means activity change below about -50%; inconclusive means mostly about -30% to -49%
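Secreted IL-1B measured by AlphaLISA bead assay after 16 h compound exposure of THP-1 cells; compounds (final up to 57.5 uM) added 1 h before LPS (250 ng/mL) and ATP (1.25 mM) stimulation; lower signal means less secretion.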
HT1080NT lethal: kills 2HG-producing HT-1080-NT fibrosarcoma cells | 360,000 compounds, 1.6% hits | AID 686970 | Potency, µM (series often up to 46.1 µM), without a hit: at the highest dose activity, negative = less viability, most hits filed as cytotoxic | HT-1080-NT fibrosarcoma viability, CellTiter-Glo ATP luminescence, 48 h;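 further: NT is the 2HG producing partner of a matched IDH1 knockdown line; potency means the concentration at half of the fitted maximal effect; 0% = DMSO-treated cells and -100% = media-only wells without cells; nearly all actives have a fitted effect of over 55% in size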
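Viability by CellTiter-Glo luminescence after 48 h compound exposure at 37C of HT-1080-NT cells (750/well, RPMI, 5% FBS). % activity scaled between DMSO wells and medium-only wells, then curve-fitted and categorized by curve class.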
12-LOX inh: inhibitors of human 12S-lipoxygenase ALOX12 | Potency, µM (doses to about 108 µM), without a hit: top-dose activity change, negative = inhibition, most hits filed as inhibitors | purified 12hLO, xylenol orange hydroperoxide absorbance | 580,000 compounds, 1.1% hits | P18054; further: potency means the concentration at half of the fitted maximal effect
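Purified human 12hLO (150 nM final) in 25 mM Hepes, 0.01% Triton X-100, pH 7.0 was preincubated 15 min at room temperature with compound. Then 40 uM arachidonic acid was added, 30 min. Hydroperoxide was read by Fe-XO absorbance ratio 573/405 nm.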
Numbers without * were called inactive; ? = inconclusive; . = no result shown; [ ] = dose if it differs, or a comment. The sample as a whole holds a higher share of hits than the screen did. Unless noted, the call rests on the fitted dose curve; in most records, active means well fitted curve in the direction sought with a large enough effect; inconclusive means small, poorly fitted or top-dose-only effect, or another doubt; inactive means no such curve, though single readings can be large; an effect the other way counts as inactive or inconclusive. Unless noted, on the % scale 0 is the no-effect control and ±100 the full control effect.

SMILES | TDP1 cell CPT | HT1080 IDH1KD tx | TDP1 cell noCPT | IL1B secr inh | HT1080NT lethal | 12-LOX inh
COc1cc2c(cc1OC)CN(c1ccc(F)cc1[N+](=O)[O-])CC2 | -25% | -11% | ? | -67* | -1% | ?
CC(C)NC(=O)CSc1cc(C(=O)NC2CC2)c2ccccc2n1 | . | . | . | . | . | -8%
O=C1Nc2ccccc2C12OC1CCCCC1O2 (configuration not stated) | -10% | 0% | -18% | -9 | 2% | 8%
CCOc1ccc(-c2cc(-c3nc(-c4cc(OC)c(OC)c(OC)c4)no3)[nH]n2)cc1 | 9.2µM* | . | 9.2µM* | . | . | -17%
COc1ccc(-n2nnnc2C(c2cccs2)N2CCN(C/C=C/c3ccccc3)CC2)cc1 (configuration not stated) | 16µM* | ? | 16µM* | 0 | ? | ?
CCCCCOC(=O)CCC | . | . | . | . | . | -1%[176 µM]
NC(=O)CO[C@@H]1CO[C@H]2[C@@H]1OC[C@@H]2NC(=O)c1ccc(C(F)(F)F)cc1 | . | . | . | . | . | 0%[176 µM]
COC(=O)c1cccc(C(=O)NCc2ccccc2)c1 | . | . | . | . | . | 16%
COc1ccc(NS(=O)(=O)c2cccc3cccnc23)cc1Cl | ? | -20% | 21µM* | -13 | -11% | 0%
N#C/C(=C(/O)COC(=O)CCCNC(=O)c1ccc(Cl)cc1)c1nc2ccccc2[nH]1 | -10% | -3% | -18% | 144 | 0% | 53%
Cc1cc(C)cc(NC(=O)c2sc3nc4n(c(=O)c3c2C)N=C(c2ccc(F)cc2)CS4)c1 | -17% | . | -26% | . | . | -18%
CCOC(=O)Cc1cc(=O)n2[nH]cc(-c3cccc(Br)c3)c2n1 | ? | ? | 23µM* | 9 | -29% | -2%
CCOc1ccc2[nH]c(=O)c(CN(CCO)C(=O)c3ccc(F)cc3)cc2c1 | 2% | 0% | -10% | -1 | 0% | 0%
O=C(NCC(=O)N(Cc1ccco1)C1(C(=O)NC2CCCCC2)CCCCC1)c1ccccc1 | . | . | . | . | . | 20%
C/C(=N\N1CCN(c2ccc(Cl)cc2)CC1)c1cccc([N+](=O)[O-])c1 | -9% | 11% | ? | 6 | 8% | ?
COc1ccccc1/C=N/NC(=O)c1cc2c(ccc3ccccc32)o1 | 16µM* | 19% | ? | -9 | -3% | 0%
CC(=Nc1ccccc1)C1=C(O)C(Cc2ccc(O)cc2)NC1=O (configuration not stated) | 0.018µM* | ? | 0.0082µM* | 31 | 0.58µM* | -16%
COc1cccc(-c2c(-c3ccccc3OC)ncn2Cc2cccc(-c3ccccc3)c2)c1 | 8.2µM* | ? | 12µM* | ? | ? | -17%
NC(=O)c1cc(-c2csc(NCCc3ccccc3)n2)ccc1O | ? | -22% | ? | -23 | -29% | 32µM*
O=C(c1n[nH]c(=O)c2ccccc12)N1CCCC1c1ccc2c(c1)OCCCO2 (configuration not stated) | . | . | . | . | . | -2%
COc1ccccc1Nc1nnc(SCc2cc(=O)n3ccsc3n2)s1 | ? | ? | 23µM* | 1 | ? | -4%
COc1ccc(C(=O)N2CCc3cc(OC)c(OC)cc3C2c2cccc([N+](=O)[O-])c2)cc1OC (configuration not stated) | ? | -19% | 18µM* | ? | -20% | 0%
COc1cc(CN2Cc3ccccc3C2)ccc1OCC(O)CN1CCOCC1 (configuration not stated) | . | . | . | . | . | 8%
